Molecules are shown by their SMILES. The whole screen tested about 200,000 compounds, of which about 4,500 (2.2%) were called active. Roughly 12% stayed inconclusive and do not appear here. This is one part of a sample in which actives are shown more often than they occur. The source holds several records for some structures; these can differ, active in one and inactive in another. Unmarked numbers belong to inactive results. Calls come from the whole dose curve; as a rule, active = well fitted inhibition curve with a large enough effect; inconclusive = small, poorly fitted or top-dose-only effect, or effect the other way; inactive = flat fitted curve, though single readings scatter.

For 86 compounds, max response, negative = inhibition and Potency results are on record in PubChem BioAssay AID1476 (National Center for Advancing Translational Sciences (NCATS), 2009).
Potency is the fitted concentration of half-maximal effect.

Sequence of Cruzipain (Trypanosoma cruzi) (P25779 123-467 limits assumed): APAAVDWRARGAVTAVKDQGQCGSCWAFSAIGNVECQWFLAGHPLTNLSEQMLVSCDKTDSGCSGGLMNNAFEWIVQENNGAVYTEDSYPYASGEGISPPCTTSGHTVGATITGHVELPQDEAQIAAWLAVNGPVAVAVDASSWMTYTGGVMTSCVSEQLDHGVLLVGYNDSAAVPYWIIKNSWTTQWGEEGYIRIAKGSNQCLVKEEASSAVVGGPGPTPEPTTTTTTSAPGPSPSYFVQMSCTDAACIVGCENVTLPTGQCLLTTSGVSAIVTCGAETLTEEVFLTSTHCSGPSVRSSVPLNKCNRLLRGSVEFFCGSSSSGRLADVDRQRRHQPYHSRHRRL

The assay addresses Cruzipain (Trypanosoma cruzi) (UniProt P25779). The assay can be described thus: qHTS Assay for Promiscuous and Specific Inhibitors of Cruzain (without detergent).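 For max response, negative = inhibition: plate controls were enzyme without inhibitor for no effect and buffer without enzyme for full effect.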 Note: nearly all actives have a fitted effect of over 40% in size. The conditions noted are these: purified cruzain, Z-FR-AMC fluorescence, no detergent. The procedure, abridged:
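Detergent-free condition (0.00005% Triton X-100) in acetate buffer pH 5.5 with DTT. 1.5 nM enzyme and compound were pre-mixed 15 min, then 2 uM Z-FR-AMC substrate added; reaction progress from fluorescence change between first and third reads (60 s).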
As for `Cc1ccc(N/C=C/C(=O)c2ccccc2)cc1C`, the max response, negative = inhibition was -22.6%.

For `Cn1nnc2c(N3CCN(c4ccccc4)CC3)ncnc21`, the max response, negative = inhibition is -1.23%.

Turning to `COc1ccccc1N1CCN(C(=O)Cn2nnc(-c3cccs3)n2)CC1`, the max response, negative = inhibition was -5.5%.

As for `N#Cc1ccccc1Cn1cnc2nc3c(cc2c1=O)CCCC3`, the max response, negative = inhibition is 2.69%.

Consider `COc1cc(OC)c(NC(=O)c2c3c(nn2C)-c2ccccc2SC3)cc1Cl`, for which the max response, negative = inhibition was -6.8%.

Regarding `CCCCS(=O)(=O)c1oc(-c2cccs2)nc1S(=O)(=O)c1ccccc1`, the max response, negative = inhibition is -4.72%.

`CCCCC(=O)N/N=C(\C)CC(=O)Nc1cc(Cl)ccc1OC`: the max response, negative = inhibition was 7.24%.

Turning to `Cc1ccc(Oc2ccc3c(c2)C(=O)N(c2cccc4cccnc24)C3=O)cc1`, the Potency is 25.1 µM (active).

With `O=C(CC(NCc1cccnc1)C(=O)O)Nc1ccc(O)cc1` (configuration not stated), the max response, negative = inhibition is 7.85%.

On to `CC(C)c1ccc2c(c1)c(SC(C)(C)C)c(CC(C)(C)C(=O)O)n2Cc1ccc(Cl)cc1`, for which the Potency is 7.94 µM (active) and the max response, negative = inhibition is 1.55%.

Turning to `COc1ccc(/C=N/NC(=O)c2ccc(Cl)cc2)cc1COC(C)=O`, the max response, negative = inhibition is 7.25%.

As to `COc1ccc(C2Sc3ccccc3NC3=C2C(=O)c2ccccc23)c(OC)c1OC` (configuration not stated), the max response, negative = inhibition is -2.6%.

`O=C(Nc1ccc2nc(SCC(=O)N3CCc4ccccc43)sc2c1)c1ccccc1F`: the max response, negative = inhibition was -3.59%.

Regarding `CCOc1ccc(N(CC)S(=O)(=O)N2CCCC(C(=O)NCc3ccc(SC)cc3)C2)cc1` (configuration not stated), the max response, negative = inhibition is 16%.

In the case of `CCc1nnc(SCc2nc(-c3cccc(C)c3)oc2C)c2cc3sc(C)cc3n12`, the max response, negative = inhibition is -17.8%.

In the case of `Cc1ccc(N2C(=O)C(Cc3ccccc3)NC2=S)cc1` (configuration not stated), the max response, negative = inhibition was -8.99%.

As to `O=c1cc(CO)oc(CN2CCC(Cc3ccccc3)CC2)c1O`, the max response, negative = inhibition was -8.62%.

On to `N#C/C(=C(/O)Cc1cccc2ccccc12)c1nc2ccccc2s1`, for which the Potency was 12.6 µM (active).

On to `CCNc1ncc2ncc(=O)n(CCc3ccccc3)c2n1`, for which the max response, negative = inhibition was 5.65%.

For the compound `CC(=O)c1c(O)c(C)c(O)c(Cc2c(O)c3c(c(C(=O)/C=C\c4ccccc4)c2O)OC(C)(C)C=C3)c1O`, the max response, negative = inhibition was 23.6%.

As for `Cc1ccc(-n2ncc3c(=O)n(Cc4cccc(C(F)(F)F)c4)cnc32)cc1C`, the max response, negative = inhibition was 6.16%.

As for `Cc1ccc(/C=N/NC(=O)CSc2nc3ccccc3o2)cc1`, the max response, negative = inhibition is -9.67%.

As for `CCOC(=O)c1cc2c(=O)n3ccccc3nc2n(CCCOC)c1=NC(=O)C(C)(C)Oc1ccc(Cl)cc1`, the max response, negative = inhibition was 4%.

As to `Cc1cccc(C(=O)OCC(=O)Nc2sc3c(c2C#N)CCC3)c1`, the Potency was 25.1 µM (active).

Consider `CCS(=O)(=O)N1CCc2cc(C(=O)N3CCN(c4ccccc4OC)CC3)ccc21`, for which the max response, negative = inhibition is -11.9%.

`CCCCOc1ccc(NC(=O)c2cc3c(n(-c4ccc(Cl)cc4)c2=O)CCCC3=O)cc1`: the max response, negative = inhibition is 7.21%.

Regarding `Cc1ccc(O)c(NC(=O)COc2cc(C)ccc2C)c1`, the Potency was 31.6 µM (active).

`NS(=O)(=O)c1ccc(N=Cc2ccc(Br)s2)cc1`: the max response, negative = inhibition was -5.17%.

For the compound `COc1ccc(C(=O)CSc2nnc(NC(=O)C3CC(=O)N(c4cccc(OC)c4)C3)s2)cc1` (configuration not stated), the max response, negative = inhibition was -5.43%.

As for `CCS(=O)(=O)N1CCc2cc(C(=O)NCc3ccc(OC)cc3)ccc21`, the max response, negative = inhibition was -7.6%.

In the case of `COc1ccc(NC(=O)c2ccc3oc(=O)c(S(=O)(=O)c4ccc(F)cc4)cc3c2)c(OC)c1`, the max response, negative = inhibition is -3.78%.

`O=C(NCc1ccccn1)c1cc(-c2ccccc2Cl)on1`: the max response, negative = inhibition was -2.8%.

Take `CCCOC(=O)c1cc2ccccc2oc1=O`: the max response, negative = inhibition is -4.88%.

Consider `Clc1ccccc1SCc1nc2ccccc2[nH]1`, for which the max response, negative = inhibition was -0.47%.

With `CCOC(=O)c1c(SCC(=O)Nc2cccc(C)c2C)nc(=O)[nH]c1C`, the max response, negative = inhibition is 4.55%.

Take `Cc1ccc(NC(=O)NC(C)c2c(-n3cccc3)sc(C)c2C)c(C)c1` (configuration not stated): the max response, negative = inhibition is -10.8%.

For the compound `O=C(CNC(=O)c1ccco1)OCC(=O)c1ccccc1`, the max response, negative = inhibition was -5.08%.

On to `COc1ccc(-c2nc(C)c(CCNC(=O)c3ccc(C(F)(F)F)cc3)s2)cc1OC`, for which the max response, negative = inhibition was 17.5%.

With `CN(C(=O)c1ccc2c(c1)N(Cc1cccc(Cl)c1)C(=O)c1ccccc1S2=O)C1CCCCC1` (configuration not stated), the max response, negative = inhibition was -3.62%.

Regarding `CCOC(=O)c1csc(NC(=O)Nc2cccc(OC)c2)n1`, the max response, negative = inhibition is 8.19%.

For the compound `Cc1ccc(S(=O)(=O)N2CC(=O)Nc3ccccc32)cc1C`, the max response, negative = inhibition was 2.47%.

With `O=C(NC(=S)Nc1ccc(NC(=O)c2cccs2)cc1)c1ccc([N+](=O)[O-])cc1`, the Potency is 12.6 µM (active).

For `O=C(NCCN1CCOCC1)[C@H](Cc1ccccc1)N1C(=O)c2ccccc2C1=O`, the max response, negative = inhibition was -6.89%.

Turning to `COc1ccc(Nc2ncc3c(n2)CCN(C(=O)OC(C)(C)C)C3)cc1`, the max response, negative = inhibition is -2.11%.

`O=C(CSc1oc(-c2ccco2)nc1S(=O)(=O)c1ccc(Cl)cc1)c1ccccc1`: the max response, negative = inhibition was 10.2%.

For `CCOc1cccc(C(=O)Nc2nnc(S(=O)(=O)N(C)c3ccc(C)cc3)s2)c1`, the max response, negative = inhibition is -15.4%.

Turning to `COc1cc(NC(=S)NCCSc2ccc(C)cc2)cc(OC)c1`, the Potency was 0.251 µM (active).

For the compound `Cn1cc(/C=C/c2nc3ccccc3c(=O)n2-c2cccc([N+](=O)[O-])c2)c2ccccc21`, the Potency was 10 µM (active).

As to `CCOC(=O)C1=C(C)Nc2sc(C(=O)c3ccc(Br)cc3)c(N)c2C1c1ccc(C(=O)OC)cc1` (configuration not stated), the Potency was 10 µM (active).

`Cc1ccc(C(=O)COC(=O)C(Cc2c[nH]c3ccccc23)NC(=O)c2ccc(Br)cc2)cc1` (configuration not stated): the Potency is 12.6 µM (active).

Consider `CC(=O)c1ccc(NS(=O)(=O)c2ccc(-c3cc(C)no3)s2)cc1`, for which the max response, negative = inhibition was -22.1%.

As to `Cc1cccc2c1-c1sc(C(=O)Nc3ccc(F)cc3F)cc1CO2`, the max response, negative = inhibition is -26.4%.

As for `COC(=O)c1cccc(Cn2nnc3sc4c(c3c2=O)CCC(C(C)(C)C)C4)c1` (configuration not stated), the max response, negative = inhibition was 2.87%.

With `Cc1ccccc1NC(=O)c1ccc(COc2ccc3c(C)cc(=O)oc3c2)cc1`, the Potency was 10 µM (active).

`Cc1cccc(-n2ccnc2SCC(=O)Nc2cc(C(F)(F)F)ccc2Cl)c1`: the max response, negative = inhibition was -5.01%.

Turning to `CCOc1ccc(Nc2nc3c(S(=O)(=O)c4cccc(Cl)c4)nnn3c3ccsc23)cc1`, the max response, negative = inhibition was 3.27%.

Consider `NC(=O)c1c(NC(=O)CSc2nnc(-c3ccco3)n2N)sc2c1CCCC2`, for which the max response, negative = inhibition was -17%.

With `O=C(COc1ccccc1F)OCc1cc(=O)n2nc(C3CCCCC3)sc2n1`, the max response, negative = inhibition is -11.4%.

For `CCOC(=O)c1ccc(NC(=O)C2CCN(S(=O)(=O)c3ccc4c(c3)CCCC(=O)N4)CC2)cc1`, the max response, negative = inhibition is 1.28%.

In the case of `CCC1=Nc2cc(C(=O)NCC(C)c3ccccc3)ccc2Sc2ccc(C)cc21` (configuration not stated), the Potency is 12.6 µM (active).

For the compound `COc1cccc(C(=O)Nc2ccc(N3CCCC3)cc2)c1`, the max response, negative = inhibition is -20.3%.

On to `O=C(CC1(O)C(=O)N(CN2CCOCC2)c2ccccc21)c1ccccc1` (configuration not stated), for which the max response, negative = inhibition was 2.42%.

In the case of `COCCNC(=O)COc1ccccc1C`, the max response, negative = inhibition is -9.1%.

With `O=C(COC(=O)c1c2c(nc3ccccc13)/C(=C\c1cccs1)CCC2)Nc1ccccc1Cl`, the Potency was 31.6 µM (active).

For `CCOC(=O)c1oc2ccc(S(=O)(=O)n3nc(-c4ccccc4OC)cc3N)cc2c1C`, the max response, negative = inhibition is -16.2%.

Turning to `COc1ccc(-n2c(SCC(=O)Nc3ccc(Cl)c(C)c3)nc3n[nH]c(C)c3c2=N)cc1`, the max response, negative = inhibition was -5.01%.

Consider `Clc1ccccc1-c1cc(NCCN2CCOCC2)ncn1`, for which the max response, negative = inhibition is -3.09%.

On to `O=S(=O)(c1ccc2nc(N3CCN(c4cccc(Cl)c4)CC3)ccc2c1)N1CCCCC1`, for which the max response, negative = inhibition was -14.3%.

For the compound `O=C(Cn1c(=O)n(-c2ccc(F)cc2)c(=O)c2sc3ccccc3c21)NC1CCCC1`, the max response, negative = inhibition is -5.91%.

As to `O=C(Cn1c(=O)nc(-c2ccccc2)c2cc(Cl)ccc21)NCc1ccc(Cl)cc1`, the max response, negative = inhibition is -1.57%.

For `Cc1ccc(-c2nn3c(=O)cc(CN4CCN(C(=O)Nc5cccc(C(F)(F)F)c5)CC4)nc3s2)cc1`, the max response, negative = inhibition was -9.63%.

On to `COc1ccc(N2C(=O)NC(NS(=O)(=O)c3ccc(Cl)cc3)(C(F)(F)F)C2=O)cc1` (configuration not stated), for which the max response, negative = inhibition is -4.66%.

For `Cc1ccc(Cl)cc1NC(=O)NC1COc2ccccc2C1` (configuration not stated), the max response, negative = inhibition is -7.18%.

Turning to `COC(=O)c1ccc(C2NC(=O)NC(C)=C2C(=O)N(C)C)cc1` (configuration not stated), the max response, negative = inhibition is -7.98%.

In the case of `CCCc1cc(-c2nc(-c3ccc(C)cc3)cs2)ccn1`, the max response, negative = inhibition was 13.4%.

As to `Cc1ccc(S(=O)(=O)N2CCC(C(=O)Nc3cc(C)ccc3C)CC2)cc1`, the max response, negative = inhibition was 10.8%.

For `Cc1nnc(SCC(=O)N2c3ccccc3C(C)(c3ccc(Cl)cc3)CC2(C)C)s1` (configuration not stated), the max response, negative = inhibition was -0.125%.

For `O=C(NCc1ccccn1)c1ccc2nc(-c3ccco3)c(-c3ccco3)nc2c1`, the Potency was 25.1 µM (active).

As for `O=C(Nc1nc(-c2ccncc2)cs1)C1COc2ccccc2O1` (configuration not stated), the max response, negative = inhibition is -4.88%.

Regarding `CN(c1ccc(C(=O)NCc2ccccn2)cc1)S(C)(=O)=O`, the max response, negative = inhibition was -4.77%.

For the compound `Cc1ccc(NC(=S)NC(=O)/C=C/c2ccc(Cl)cc2)cc1`, the Potency is 10 µM (active).

On to `O=C(NC1=NCCS1)[C@H](Cc1ccccc1)N1C(=O)c2ccccc2C1=O`, for which the max response, negative = inhibition is -18.4%.

For `COCCNC(=O)CCCN1C(=O)c2ccccc2Sc2ncccc21`, the max response, negative = inhibition was 15.3%.

On to `CC1Cc2ccccc2N1C(=O)c1cc2sccc2n1Cc1ccccc1` (configuration not stated), for which the Potency was 25.1 µM (active).

As for `Cc1cccc(-n2c(C)cc(/C=N/NC(N)=S)c2C)c1`, the max response, negative = inhibition is -26.1%.

As to `CCOc1ccc(CNC(=O)Cn2cc3c(n2)-c2c(oc(C(=O)N4CCCC4)c2C)CC3)cc1`, the max response, negative = inhibition was 23.3%.
